Pf Dd2 inh = qHTS Primary assay for Inhibitors of Plasmodium falciparum Dd2 growth in vitro; P. falciparum Dd2 growth, SYBR Green, 72 h; 120,000 compounds, 4.3% hits; AID 1347417, 2020; Potency, µM (titrated, usually from 28.9 µM), without a hit: at the highest dose activity, negative = inhibition, actives largely listed as inhibitors; active = well fitted inhibition curve with a large enough effect;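 also: plate controls were DMSO vehicle for no effect and reference drug for full effect; nearly all actives have a fitted effect of over 65% in size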
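Readout: SYBR Green fluorescence, 485 nm excitation, 535 nm emission, after ~16 h lysis at 37C. Before that, Dd2-infected red cells (2.5% hematocrit) grew 72 h with compound, 29 uM top final concentration.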
* = called active by the depositor; i = inactive; ! = repeats disagree; [ ] = another dose, or the depositor's remark. Shown is part of a subset that was picked to be rich in hits. Potency is read from the fitted curve at half-maximal effect.

SMILES	Pf Dd2 inh
Cc1ccccc1CSCc1ccc(C(=O)NCCc2ccccc2)o1	20%
COC(=O)[C@@H]1Cc2c([nH]c3ccccc23)[C@H]2C[C@H](NCCO)C[C@@H](c3ccccc3)N21	i
O=C(N[C@@H]1CN[C@H](CO)C1)C1CC1	72%
O=C1[C@@H]2C[C@@H](O)CN2C2(CN(Cc3ccccc3)C2)C(=O)N1Cc1cccc(Cl)c1	-35%[44.1 µM]
Cc1cc(Cl)ccc1NC1CN(C(=O)OC(C)(C)C)C1	-9%[44.1 µM]
CN1C[C@@H]2CCCN3CCC[C@@H]([C@H]23)[C@H]1CCCC(=O)NCCN1CCCC1	i
COc1cc(/C=C/CN2CC(=O)N(C(C)C)CC(OCc3noc(C)n3)C2)ccc1O (configuration not stated)	-19%
COc1cccc(CC(=O)Nc2ccc3c(c2)CN(CCc2ccccc2)C(=O)C(C)O3)c1 (configuration not stated)	i
CC(C)Cc1nc2ccc(NC(=O)C[C@H]3NC(=O)c4ccccc4NC3=O)cc2[nH]1	-11%
CCSc1ncc(Cl)c(C(=O)N2CCN(c3ccccc3OC)CC2)n1	34%
CCc1ncc(CN2CCCC(C(=O)Nc3ccccc3-c3ccc(OC)cc3)C2)cn1 (configuration not stated)	i
COc1ccc(S(=O)(=O)N2CC(F)(F)C[C@H]2c2nc(C)no2)cc1	-7%
Cc1ccc(-c2cc(N3CCCN(C(=O)Cc4ccccc4Cl)CC3)n[nH]2)cc1C	i
COc1cc(CNc2ccc3[nH]c(=O)[nH]c3c2)cc(Cl)c1OCc1ccc(F)cc1	-26%
CCN(CC)CCNC(=O)c1ccc(-n2c(-c3ccccc3)cc3c2CCCC3)cc1	7.9µM*
O=C(c1cccc2[nH]ccc12)N1CCC2(CC1)N=C(c1ccc(Cl)cc1)NO2	i
COc1ccc(-c2cc(N3CCCN(C(=O)c4ccccc4)CC3)n[nH]2)cc1	-1%
Cc1cccc(Nc2nc(N)nc(CN3CC[C@@H](N)[C@H](O)C3)n2)c1	-1%
CN(Cc1ccccc1)C(=O)CSc1c2c(nc3ccc(Cl)cc13)CCCC2	-19%
Cn1ncc(N2CCC(NC(=O)Cc3ccc(F)cc3)CC2)cc1=O	-11%
CCOc1ccc(-c2cnc(-c3cnc(CC)nc3)[nH]2)cc1OCC	10µM*
CCCN(CCC)CC(O)Cn1cc(/C=C/C(=O)c2ccc(OC)cc2)c2ccccc21 (configuration not stated)	3.2µM*
CCCN1CCCC12Cc1ccccc1CN(C(=O)CNC(C)=O)C2 (configuration not stated)	9%
CSc1ccc(C2c3c(-c4ccccc4O)n[nH]c3C(=O)N2Cc2ccncc2)cc1 (configuration not stated)	13µM*
O=C(c1ccccc1F)N1CCCC(c2nc(C3CCOCC3)no2)C1 (configuration not stated)	25%
SMILES	Pf Dd2 inh
COc1cc2cc(CNc3ccccc3)c(=O)n(CC(=O)Nc3cc(C)cc(C)c3)c2cc1OC	11µM*
CC(C)CNC(=O)N1CC(Oc2ccccc2-c2nc(-c3ccccc3)no2)C1	-26%
N#Cc1cccc(C(=O)N2CCC(n3cc(-c4nc(C5CC5)no4)nn3)C2)c1 (configuration not stated)	-28%
CN(Cc1cnccn1)C(=O)c1cc(CN2CCC(Cc3ccccc3)CC2)on1	6%
CCC(=O)C1=C(c2ccc(OC)c(OC)c2)N(C(=O)CC)n2c(nnc2-c2ccc(C)cc2)S1	-4%
COCCNC(=O)c1ccc(OC2CCN(C(=O)[C@@H](C)N)CC2)c(Cl)c1	-13%
CCOC(=O)CSc1nc2ccc(NC(=O)c3ccc(C)cc3)cc2s1	1%
COc1ccc(-c2n[nH]c3c2C(c2ccccn2)N(C)C3=O)cc1 (configuration not stated)	-13%
CCN1CCN(c2cc(C)c3cc(NC(=O)/C=C/c4ccc(C)cc4)ccc3n2)CC1	1.1µM*
O=C(Nc1ccc(F)cc1Cl)C1CCN(c2ncnc3c2nc2n3CCCCC2)CC1	2.8µM*
COCC1CN(C(=O)Cn2nc(C(F)(F)F)cc2C)CC12CCNCC2 (configuration not stated)	29%
c1ccc(CN2Cc3[nH]cnc3C[C@H]2c2nc(-c3ccncc3)no2)cc1	10µM*
COc1ccc(Cl)cc1NC(=O)c1cc2ccc3ccc(C)[nH]c3c2n1	11µM*
CN1CC(=O)N(c2ccc(Cl)cc2)Cc2c(NCCCc3ccccc3)ncnc21	-10%
COCCCNC(=O)N1C[C@@H]2CCCN3CCC[C@@H]([C@H]23)[C@H]1CCCC(=O)NCC1CC1	-16%
O=C(NCCC1CCN(C(=O)Nc2ccc(F)cc2F)CC1)c1cc(F)ccc1F	-24%
O=C(Cc1ccccc1F)N1CCC(Oc2ncccc2C(=O)N2CCCCC2)C1 (configuration not stated)	-12%
CCCCCC(=O)Nc1nc2c(s1)C[C@@H]1[C@](C)(CO)[C@H](O)CC[C@@]1(C)[C@@H]2CC(=O)O	21%
Cc1ccc(CN2C(=O)NC3(CCCN(C(=O)c4ccc(F)c(Cl)c4)C3)C2=O)cc1 (configuration not stated)	7.1µM*
CCc1ccccc1NC(=O)N1CCc2c([nH]c3ccccc23)C1c1ccc(C)cc1 (configuration not stated)	-20%
c1nnc(CC2CCNCC2)n1CC1CC1	i
COCCN1CCNc2nc(COc3ccccc3OC(F)(F)F)n(Cc3ccccc3)c2C1=O	i
O=C1NCCOCCN(S(=O)(=O)c2ccccc2)[C@H]2CCC[C@@H]12	20%
CCc1nncn1C1CCN(S(=O)(=O)c2ccc(OC)cc2)CC1	i
Cc1ccc(CNC(=O)N2CCCCCCN(C)C(=O)[C@@H]3CCC[C@@H]32)cc1	-10%
SMILES	Pf Dd2 inh
CC1=C(C(=O)Nc2ccc(C)cc2C)C(c2ccc(Br)cc2)n2ncc(C(=O)Nc3cccc(C)c3)c2N1 (configuration not stated)	1.1µM*
COc1cc(C(=O)N2CCC(C(=O)O)(n3cccn3)CC2)ccc1F	-9%
O=c1cc(N2CCOCC2)oc2c(-c3ccccc3)nccc12	-18%[44.1 µM]
COCc1cc(C[C@@H]2C[C@H](NC(=O)c3ccco3)C2(C)C)no1	10µM*
CC(C)CN1C(=O)COC[C@@H]1[C@H](O)c1ccc(NC(=O)c2ccc3c(c2)OCO3)cc1	i
COCCn1c(C)cnc1C1CCNC1 (configuration not stated)	19%
CC1=C[C@@H](CNC(=O)c2cnccn2)[C@H](C(C)C)C[C@H]1Cc1nc2ccccc2[nH]1	i
COc1ccc(CN2C=C(C(=O)OCc3cc(=O)n4ccccc4n3)C(C)=NS2(=O)=O)cc1	i
Cc1ccc(C)c(NC(=O)CN2C(=O)C(C)(C)c3ccccc32)c1	10%
COc1ccc(N2CCN(C(=O)c3ccc4c(c3)N(Cc3cccc(Cl)c3)C(=O)c3ccccc3S4(=O)=O)CC2)cc1	-5%
CC(C)(C)OC(=O)N1CCC(c2c(C(=O)NCCc3ccsc3)cnn2-c2ccccc2Cl)CC1	-6%
O=C(C1CCN(c2nc(-c3ccccc3)nc3c2CCC3)CC1)N1CCNCC1	13µM*

Compound activity from PubChem.
